Screening data: PubChem BioAssay, ICCB-Longwood Screening Facility, Harvard Medical School
Hits are enriched below; roughly 0.52% of the tested compounds scored in any of these assays.
S aureus helic: blocks Staphylococcus aureus DNA helicase | purified S. aureus helicase, fluorescence unwinding assay | inhibition, % (no concentration beside the values) | 120,000 compounds, 0.05% hits | AID 485395; in the data active = inhibition above about 25%, passing the limit was not always enough;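 also: 0% = mean of negative control wells and 100% = mean of positive control wells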
Sa growth inh: S. aureus growth inhibition | 170,000 compounds, 0.53% hits | relative growth, % (no concentration beside the values) | AID 720641 | S. aureus RN4220 growth, OD600, 20 h, 42 °C; stronger effect = lower value;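 active = relative growth at most 50% at the other temperature and 20+ points below 30 °C, or under 10% at both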
* marks the source's active call; other numbers are inactive results.

`CCS(=O)(=O)C1=NN2C(=N)/C(=C\c3ccc(-c4ccccc4)o3)C(=O)N=C2S1` gave S aureus helic -54 and Sa growth inh 44*.
Screening O/N=C/c1ccco1 returned S aureus helic 12 and Sa growth inh 110.
Screening CCN(CC)C(=O)c1sc(NC(=S)N(C)Cc2cn(CC)nc2C)c(C(=O)OC)c1C returned S aureus helic 4 and Sa growth inh 0.8*.
Cc1cc(C)cc(Nc2cc(C)nc(-n3nc(C)cc3C)n2)c1 was read as S aureus helic 12 and Sa growth inh -0.7*.
`CC1=C(C)CC(C(=O)Nc2ccc(-n3cnnn3)c(C)c2)C(C(=O)O)C1` (centres undefined) gave S aureus helic 5 and Sa growth inh 101.
CN1/C(=C\C(=O)CN2C(=O)NC3(CCc4ccccc43)C2=O)C(C)(C)c2ccccc21 (centres undefined) was read as S aureus helic -19 and Sa growth inh -0.9*.
Cc1nn(-c2nc3ccccc3[nH]2)c(N)c1-c1ccccc1 was read as S aureus helic -13 and Sa growth inh 85.
O=C(/C=C(\O)c1ccccc1)C(=O)Nc1cccc(F)c1 was read as S aureus helic 20 and Sa growth inh -0.6*.
Screening N#Cc1cnc(N2CCCCC2)[nH]c1=O returned S aureus helic 5 and Sa growth inh 84.
`Cc1cccc2cc3c(nc12)SC(=NCc1ccco1)N(Cc1cccs1)C3` gave S aureus helic 6 and Sa growth inh 93.
Cc1ccc(Cl)cc1N1CCN(Cn2sc3ccccc3c2=O)CC1 was read as S aureus helic 2 and Sa growth inh -0.4*.
For CC(C)(C)C(=O)/C=C/Nc1ccc(F)cc1 the results were S aureus helic 8 and Sa growth inh 103.
`CCc1ccc(Nc2c3c(nc4ccccc24)CCC3)cc1` gave S aureus helic 18 and Sa growth inh 6.7*.
`COC(=O)c1c(NC(=O)CCS(=O)(=O)c2ccc(F)cc2)sc(C)c1C` gave S aureus helic 14 and Sa growth inh 94.
For CCOC(=O)C1=C(C(=O)c2ccccc2)C2(C(=O)Nc3ccccc32)C(C#N)=C(N)O1 (centres undefined) the results were S aureus helic 2 and Sa growth inh 42.
`CCOC(=O)c1c(-c2ccccc2)oc2ccc(OCC)cc12` gave S aureus helic 10 and Sa growth inh 48*.
Screening CC(C)S(=O)(=O)c1oc(-c2cccs2)nc1S(=O)(=O)c1ccc(F)cc1 returned Sa growth inh 85.
`CC(C)CCn1nc(C(=O)OCC(N)=O)c2ccccc2c1=O` gave S aureus helic -1 and Sa growth inh 81.
`CN1CCN(NC(=O)Cc2cccs2)CC1` gave S aureus helic 13 and Sa growth inh 97.
For CCn1c2ccccc2c2cc(C(N)=O)ccc21 the results were S aureus helic 10 and Sa growth inh 86.
Screening CNC(=S)N/N=C/c1ccc(-c2ccccc2C(=O)OC)o1 returned S aureus helic 1 and Sa growth inh 111.
For Oc1cccc(N=Cc2cc(Br)ccc2O)c1 the results were S aureus helic -10 and Sa growth inh 32*.
Screening CCOC(=O)c1cc2occc2n1CC returned S aureus helic 6 and Sa growth inh 99.
For O=C(NCc1ccccc1)c1nc(S(=O)(=O)Cc2ccc(F)cc2)ncc1Cl the results were Sa growth inh 15.
For CN(Cc1ccccc1)C(=O)CSc1nc2ccc(Br)cc2c2nc3ccccc3n12 the results were S aureus helic 5 and Sa growth inh 90.
CC(=O)Oc1c(Sc2ccccc2)c(C)nn1-c1ccccc1 was read as S aureus helic 25.
Screening CCCc1nnc(NC(=O)Cc2coc3cc(C)ccc23)s1 returned S aureus helic -17 and Sa growth inh 92.
O=C(O)/C=C/C(=O)c1ccc(C2CCCCC2)cc1 was read as Sa growth inh -0.9*.
Cc1ccc(-c2ccc(CCC(=O)O)o2)cc1 was read as S aureus helic 14 and Sa growth inh -1.4*.
`CC(=O)Nc1ccc(S(=O)(=O)N2CCCC2c2ccc3c(c2)OCCCO3)cc1` (centres undefined) gave S aureus helic -6 and Sa growth inh 117.
Screening CC(C)C(=O)Nc1cccc2nsnc12 returned S aureus helic -2 and Sa growth inh 1.2*.
`CCS(=O)(=O)c1nnnn1-c1ccccc1S(C)(=O)=O` gave S aureus helic 3 and Sa growth inh 89.
For On1ccccc1=S the results were S aureus helic 11 and Sa growth inh 0.4*.
For O=C(NCc1ccncc1)c1cccc(Oc2ccccc2)c1 the results were S aureus helic 0 and Sa growth inh 105.
`C=CCn1c(=NC(=O)CCCC)sc2cccc(OC)c21` gave S aureus helic 5 and Sa growth inh 99.
`O=C(OCc1ccccc1Cl)c1ccc2c(=O)n3c(nc2c1)CCC3` gave S aureus helic 14 and Sa growth inh 84.
CCN1CCN(c2cc3c(cc2F)c(=O)c(C(=O)O)cn3C2CC2)CC1 was read as Sa growth inh -0.9*.
Screening CC1=Nc2ccccc2Sc2c1c(=O)n(-c1ccccc1)c1ccccc21 returned S aureus helic 13 and Sa growth inh 1.8*.
Cc1ccc2c(c1)N(CCO)/C(=C/c1sc3ccccc3[n+]1C)S2 was read as S aureus helic 19 and Sa growth inh -1.4*.
`CC(C)(C)OC(=O)N1CCC(C(=O)N2CCCCC2)CC1` gave S aureus helic 13 and Sa growth inh 85.
CN(C)c1ccc(Nc2nc(-c3cccnc3)nc3ccccc23)cc1 was read as S aureus helic 12 and Sa growth inh 0.2*.
CCN(CC)S(=O)(=O)c1ccc(C(=O)Nc2ncn(Cc3ccccc3)n2)cc1 was read as S aureus helic 3 and Sa growth inh 94.
`CC(=O)Nc1cc(C(=O)N2CC(C)CC(C)C2)ccc1Sc1ccc(Cl)cc1` (centres undefined) gave S aureus helic 4 and Sa growth inh 65.
`COC(=O)CNC(=O)c1cc2c(=O)oc3ccccc3c2s1` gave S aureus helic 6 and Sa growth inh 111.
`CC1Cc2ccccc2N1C(=O)Nc1ccc(Cl)c(Cl)c1` (centres undefined) gave S aureus helic -1 and Sa growth inh 107.
Fc1ccc(-c2csc(-c3cccs3)n2)cc1 was read as Sa growth inh 45*.
`CNC(=O)c1c[nH]n2c(=O)c(Cc3ccccc3F)c(C)nc12` gave Sa growth inh 105.
O=C(Nc1ccccc1)Nc1nnc(C(F)(F)F)s1 was read as Sa growth inh 1.1*.
Cc1ccccc1CS(=O)(=O)c1ncc(Cl)c(C(=O)Nc2nnc(C(C)C)s2)n1 was read as Sa growth inh 5.7*.
CCN(CC)C(=O)CSc1nc(C)cc(=O)[nH]1 was read as S aureus helic 19 and Sa growth inh 105.
`O=C(CN1C(=O)c2ccccc2C1=O)Nc1ccc(S(=O)(=O)NC2=NCCCCC2)cc1` gave S aureus helic 14 and Sa growth inh 91.
For Cc1cc(=O)oc2cc(OCC(O)CNC3CC3)ccc12 (centres undefined) the results were S aureus helic 2 and Sa growth inh 88.
`CCOC(=O)C(C#N)c1ccccn1` (centres undefined) gave Sa growth inh 107.
Screening N#C/C(=N\Nc1ccc(F)cc1)C(N)=S returned S aureus helic -23 and Sa growth inh 0.0*.
`O=C(Nc1ncnc2sc3c(c12)CCC3)c1cccs1` gave S aureus helic 6 and Sa growth inh 89.
`CCCNC(=O)N1CCn2cccc2C1C` (centres undefined) gave S aureus helic -11 and Sa growth inh 105.
